Screens (PubChem)
An excerpt weighted towards active compounds, which were near 2.8% of everything screened.
PI5P4Ka inh = inhibitors of human PI5P4K alpha. P48426. PI5P4Kalpha enzyme, ADP-Glo luminescence, 60 min; active compounds read low. max response, %. 330,000 tested, 1.2% active. AID 652105; active = max response of -50% or lower; inconclusive = between -30% and -50%; inactive = -30% or higher; note: value at the top dose of about 77 µM; % is set by controls: 0 for no effect and ±100 for the full control effect
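Compounds were pin-transferred onto PI5P4Kalpha and substrate in HEPES pH 7.4 buffer with EGTA, CHAPS and 5% DMSO. ATP (5 microM final) started the reaction, which ran 60 minutes at room temperature before ADP-Glo detection.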
POLB inh = blocks human DNA polymerase beta activity; P06746; Pol beta primer extension/strand displacement, fluorescence kinetic; Potency, µM (series often up to 114 µM), without a hit: at the highest dose activity change, negative = inhibition, actives largely listed as inhibitors; 340,000 tested, 1.3% active; note: potency is the fitted concentration of half-maximal effect; % is set by controls: 0 for no effect and ±100 for the full control effect
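Homogeneous kinetic assay of primer extension and strand displacement by 10 nM Pol beta, preincubated 15 min at room temperature with compound before 50 nM substrate (final) was added. Read at 0 and 10 min; four-parameter Hill fit.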
Pol iota inh = inhibitors of human DNA polymerase iota; 390,000 tested, 1% active; Potency, µM (series often up to 115 µM), for the others: top-dose activity, negative = inhibition, usual class: inhibitors; Pol iota fluorescent replication assay, 10 min; Q9UNA4; AID 588590; note: potency is the fitted concentration of half-maximal effect
Target sequence (Q9UNA4 whole entry, looked up): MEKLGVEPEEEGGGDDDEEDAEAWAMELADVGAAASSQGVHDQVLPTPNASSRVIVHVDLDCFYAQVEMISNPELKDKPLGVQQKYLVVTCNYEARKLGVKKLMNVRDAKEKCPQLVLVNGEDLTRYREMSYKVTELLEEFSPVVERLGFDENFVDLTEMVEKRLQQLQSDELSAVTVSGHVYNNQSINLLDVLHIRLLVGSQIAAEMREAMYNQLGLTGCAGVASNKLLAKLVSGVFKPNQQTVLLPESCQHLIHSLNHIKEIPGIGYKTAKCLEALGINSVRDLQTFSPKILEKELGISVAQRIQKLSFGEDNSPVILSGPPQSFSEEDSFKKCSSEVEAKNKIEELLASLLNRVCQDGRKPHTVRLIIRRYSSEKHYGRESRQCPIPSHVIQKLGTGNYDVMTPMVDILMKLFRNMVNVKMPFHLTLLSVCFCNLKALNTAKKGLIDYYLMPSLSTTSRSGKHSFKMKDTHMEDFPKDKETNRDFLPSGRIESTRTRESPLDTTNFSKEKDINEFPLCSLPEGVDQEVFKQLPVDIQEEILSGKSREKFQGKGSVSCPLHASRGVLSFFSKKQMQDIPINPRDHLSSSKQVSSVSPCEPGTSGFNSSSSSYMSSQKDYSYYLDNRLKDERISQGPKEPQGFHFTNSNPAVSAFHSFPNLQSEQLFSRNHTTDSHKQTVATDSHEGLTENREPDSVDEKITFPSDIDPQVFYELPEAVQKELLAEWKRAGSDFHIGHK
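Fluorescent replication assay read twice, at 0 min and 10 min after adding 50 nM (final) substrate. Enzyme (10 nM) and compounds were first incubated 15 min at room temperature; enzyme-free buffer wells were negative controls.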
Pol eta inh = inhibitors of human DNA polymerase eta. recombinant Pol eta, fluorescent DNA replication assay. 390,000 tested, 1.2% active. AID 588591. Potency, µM (top dose mostly 114 µM), inactives show top-dose activity change, negative = inhibition, actives largely listed as inhibitors; note: potency is the fitted concentration of half-maximal effect; % is set by controls: 0 for no effect and ±100 for the full control effect
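Pol eta (10 nM) was preincubated with compounds for 15 min at room temperature, after which fluorescent replication substrate (50 nM final) was added to start the reaction. Fluorescence was read kinetically at 0 and 10 min.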
Pol kappa inh = inhibitors of human DNA polymerase kappa; AID 588579; purified Pol kappa, fluorescent DNA synthesis assay, 10 min; Potency, µM (top dose mostly 107 µM), inactives show top-dose activity, negative = inhibition, usual class: inhibitors; Q9UBT6; 400,000 tested, 0.53% active; note: potency is the fitted concentration of half-maximal effect; % is set by controls: 0 for no effect and ±100 for the full control effect
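Activity was followed as the change in fluorescence between reads at 0 and 10 min after starting the reaction with 50 nM substrate. Beforehand, 10 nM polymerase had been preincubated with compound for 15 min at room temperature.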
PI4K2A inh = inhibitors of human PI4K2A | Q9BTU6 | purified PI4K2A, ADP-Glo luminescence, 1 h; active compounds read low | activity change, negative = inhibition, % at 76.9 µM | 420,000 tested, 0.13% active; in the data active = activity change below about -50%; inconclusive = mostly about -30% to -49%;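 note: -100% = wells without enzyme as full effect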
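PI4K2A activity was measured by ADP-Glo luminescence: enzyme (4 ug/mL stock) and phosphatidylinositol (1.2 mM stock) in Tris pH 7.5/MgCl2/EGTA/Triton X-100 buffer were reacted with ATP (300 microM stock) for one hour at ambient temperature.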
* = called active by the depositor; ? = inconclusive; / = no result shown; ! = a repeat was not active; [ ] = another dose, or the depositor's remark. Unless noted, calls come from the whole dose curve; as a rule, active = well fitted inhibition curve with a large enough effect; inconclusive = small, poorly fitted or top-dose-only effect, or another doubt; inactive = no such curve, though single readings can be large or run the other way.

SMILES	PI5P4Ka inh	POLB inh	Pol iota inh	Pol eta inh	Pol kappa inh	PI4K2A inh
COc1ccc2ccccc2c1/C=N/NC(=O)c1sc(N)c(C#N)c1C	-76*	-1%	35%	-17%	-4%	-1
Cc1oc2c(O)c(O)ccc2c(=O)c1-c1cnn(-c2ccccc2)c1	/	3%	?	?	40µM*	5
Cc1cccc(/C=C/C(=O)c2ccc([N+](=O)[O-])o2)c1	-8	/	11µM*	?	13%	-4
C[C@H](NC(=O)[C@@H](Cc1c[nH]c2ccccc12)NC(=O)[C@@H](N)Cc1cnc[nH]1)C(=O)N[C@@H](Cc1c[nH]c2ccccc12)C(=O)N[C@H](Cc1ccccc1)C(=O)N[C@@H](CCCCN)C(N)=O	/	/	/	/	15%[60.1 µM]	/
CCOC(=O)c1cc(-c2ccc(C)cc2)n(CCC(=O)Nc2ccc(C(C)C)cc2)c1C	/	-4%	28%	-31%	3%	-1
CC(=O)Nc1ccc(OCC(O)CN2CCN(c3ccc(C)c(Cl)c3)CC2)cc1 (stereo not drawn)	/	6%	89µM*	-10%	-5%	-13
COCCCNC(=O)c1ccc2c3c(onc13)-c1ccccc1C2=O	-7	6%	?	45µM*	-13%	-16
COc1cc(/C=C2\C(=N)N3N=C(S(C)(=O)=O)SC3=NC2=O)cc(OC)c1OCCOc1ccc(C)cc1	-11	3%	?	-11%	-13%	-11
CCCCNC(=O)CSc1nc2cc3c(cc2c(=O)n1CCCC(=O)NCc1ccc2c(c1)OCO2)OCO3	/	38%	89µM*	-5%	-5%[60.1 µM]	-6
CSc1nc(C)cc(C)c1C#N	-50*	17%	0%	-23%	-4%	3
CN(CC(=O)O)c1ccc(/C=C2\C=Cc3ccccc32)cc1	/	/	50%	/	56µM*!	/
Nc1sc(Cc2ccccc2)cc1C(=O)NC1CCCCC1	-27	/	/	/	/	-5
CC(C)n1c(CNC(=O)c2ccccc2F)nnc1SCC(=O)NC1CCCCC1	-71*	/	?	-10%	-8%	-3
N#CC(=Cc1ccc(O)c(O)c1)C(=O)NCc1ccccc1	/	/	71µM*	/	-29%	/
N#C/C(=N\Nc1cccc([N+](=O)[O-])c1)C(=O)c1ccc(Br)cc1	-13	5%	?	79µM*	-34%	2
CS(=O)(=O)N1CCN(Cc2cc3nc(-c4cccc5[nH]ncc45)nc(N4CCOCC4)c3s2)CC1	/	/	-18%[229 µM]	/	1%[229 µM]	/
CCCCOCC1CN(c2ccccc2)C(=O)CS1 (stereo not drawn)	?	?	0%	20µM*	-8%	6
CCc1ccc(-n2c(=O)c3ccccc3n(CC(=O)NCCc3ccc(OC)c(OC)c3)c2=O)cc1	/	15%	-6%	-8%	-17%	-2
CN(C)c1ccc(CNC(=O)CCn2c(=O)c3cccn3c3ccc(F)cc32)cc1	/	1%	26%	-10%	-8%	2
Cc1ccc(Nc2c([N+](=O)[O-])ccc3nonc23)c(C)c1	-2	8%	5%	-25%	-16%	-3
COc1cc(/C=N/Nc2ccc(Cl)c(C(=O)O)c2)ccc1OC(=O)c1ccc(F)cc1	-5	-9%	?	79µM*	-32%	-3
CC(C)(C)c1[nH]nc2c1C(c1cccnc1)C(C#N)=C(N)O2 (stereo not drawn)	/	-1%	13%	-7%	-1%	-6
COc1cccc(CNC(=O)Cn2nc(C)c3sc4ccccc4c3c2=O)c1OC	/	-16%	-10%	-15%	-2%	4
O=C(CSc1n[nH]c(-c2ccccc2)n1)N1CCN(c2ccccc2F)CC1	/	9%	-17%	-10%	-18%[60.1 µM]	-2
CCN1CCN(Cc2ccc(NC(=O)c3ccc(C)c(NC(=O)c4ccno4)c3)cc2C(F)(F)F)CC1	-17	-10%	13%	2%	22%	-4
SMILES	PI5P4Ka inh	POLB inh	Pol iota inh	Pol eta inh	Pol kappa inh	PI4K2A inh
Cc1cc2c(c(=O)o1)C1O[C@](c3ccsc3)(Cc3ccccc31)O2	/	1%[22.9 µM]	/	/	/	/
COC(=O)C1=C(C)NC(C)=C(C(=O)OCCCN2CCC(c3ccccc3)(c3ccccc3)CC2)C1c1cccc([N+](=O)[O-])c1 (stereo not drawn)	/	/	/	/	4%[19.4 µM]	2
O=C(NCCc1ccccc1)C1CC(=O)N(C2CCCCCC2)C1 (stereo not drawn)	/	-7%	79µM*	5%	0%	-1
Cc1cccc(C)c1NC(=O)C(c1ccccc1F)n1c(=O)c(-c2ccco2)nc2ccccc21 (stereo not drawn)	-67*	/	/	/	/	-7
CCCCN(CCCC)c1ccc(Cn2ccc3ccccc32)cc1	/	/	37%	/	-2%	/
CC(=O)N1CCc2c(sc3c2c(=O)n(-c2ccccc2Cl)c(=O)n3Cc2cccc(C)c2)C1	/	-18%	12%	-25%	-1%[60.1 µM]	2
CCOC(=O)[C@]12CCCC=C1N(Cc1cccc3ccccc13)C(=O)[C@H](CC(=O)NCc1ccc(C)o1)C2	-19	/	/	/	/	-1
c1ccc(CN(Cc2ccco2)C(c2ccncc2)c2nnnn2C2CCCC2)cc1 (stereo not drawn)	/	16%	?	45µM*	?	-8
CCOC(=O)N1CCc2c(sc(NC(=O)c3ccc(S(=O)(=O)N4CCCC4)cc3)c2C#N)C1	-82*	33%	27%	-22%	-15%	4
Cc1cc(NC(=O)Cn2c(=O)oc3cc(S(=O)(=O)N4CCCC4)ccc32)ccc1Br	/	13µM*	-3%	-20%	2%[60.1 µM]	-8
CCCCC(=O)Nc1ccc(C(=O)NCC2COc3ccccc3O2)cc1 (stereo not drawn)	/	/	/	/	/	1
CCCCCCSc1ccc([C@@H]2[C@@H]3C(=O)N(CC)C(=O)[C@@H]3[C@]3(C(=O)OC)CCCCN23)cc1	11	/	12%	-12%	5%	-52*
CCOC(=O)c1cccc2c1N[C@@H](c1ccc(F)cc1)[C@H]1CC=C[C@@H]21	/	?	36%	-11%	-13%	0
CC(=O)NC1=NC(=O)/C(=C/c2cn(C(C)=O)nc2-c2ccccc2)S1	-87*	-13%	22µM*	?	-21%	-5
Cc1ccc(-c2nn3c(C)nnc3s2)cc1NC(=O)c1ccc(Br)o1	-4	-1%	-22%	-6%	12%	-5
CCOC(=O)C1CCN(C(=O)CCc2nnc3ccc(NCc4ccco4)nn23)CC1	-1	3%	?	45µM*	-31%	?
Cc1nn(-c2ccccc2)c(N2CCCCC2)c1/C=N/NC(=O)c1ccncc1	-15	4%	71%	?	-4%	0
CC1=NNC(=O)/C1=C\c1cn(-c2ccccc2)nc1-c1cccs1	-28	18%	?	-16%	-9%	-19
CCCC(=O)N(C)c1ccc(/C=C2\C=Cc3ccccc32)cc1	/	/	0%	/	-6%	/
Cc1ccc(-c2cc(-c3ccc(F)cc3)c(C#N)c(N)n2)o1	-67*	-3%	1%	-5%	-10%	-1
C/C(=N/NC(=O)CSc1nc2ccccc2s1)c1ccncc1	0	31%	50%	-4%	-3%	1
O=C(COC(=O)c1cnccn1)Nc1c(Cl)cc(Cl)cc1Cl	-11	/	5%	-1%	-15%	2
CCOC(=O)Cc1nnc(NC(=O)CSc2nnc3c4ccccc4n(C)c3n2)s1	/	45µM*	5µM*	-6%	?	-3
CCC(C)NC(=O)Cn1c(=O)n(-c2ccc(C)c(C)c2)c(=O)c2c(C)c(C(=O)N(CC)CC)sc21 (stereo not drawn)	/	47%	5%	-8%	-4%[60.1 µM]	2
O=c1oc2c(CN3CCCCC3)c(O)ccc2cc1-c1nc2ccccc2[nH]1	/	-8%	?	-5%	7%	-10
O=CC(=O)c1ccc(F)cc1	/	/	32%	/	-11%	/
CCOC(=O)COc1c(Br)cc(C2NC(=O)NC(C)=C2C(C)=O)cc1OC (stereo not drawn)	?	?	?	22µM*	?	-1
